Reference: PubChem BioAssay (NCATS)
Values joined by “and” are separate entries in the source; they are usually repeats but may differ in a detail not shown here. Equal values may be shown once. Inconclusive results are not listed. Where a call stands in place of a potency, no number is given. Active and inactive are the calls of the source. Unless noted, the call rests on the fitted dose curve.

How the values were obtained:
[1] = target: Androgen receptor (Homo sapiens) (UniProt P10275); experiment: qHTS assay for small molecule antagonists of androgen receptor signaling (AID 588516; active means well fitted curve in the direction sought with a large enough effect in the signal ratio, with a control signal flat, not every such curve was filed as active; the % refers to the signal ratio)
Method in brief: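 AR-UAS-bla GripTite HEK 293 cells (2000/well) treated with compound titrations plus 10 nM R1881 for 16 h at 37C. Beta-lactamase read by CCF4 FRET (460/530 nm); IC50 from Hill fits, normalized to R1881 and DMSO control wells.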

[2] = qHTS assay for small molecule antagonists of peroxisome proliferator-activated receptor delta signaling (AID 588535; active means well fitted inhibition curve with a large enough effect in the signal ratio, with a control signal flat, not every such curve was filed as active; the % refers to the signal ratio;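 on max response: cells co-treated with a PPAR-delta agonist as stimulator during compound exposure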); conditions: HEK293T PPARd-UAS-bla, beta-lactamase FRET ratio, 18 h; 460 nm channel
Method in brief: (§1)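 Cell-based beta-lactamase assay in antagonist mode: 4000 HEK293T PPAR-delta-UAS-bla cells per well, 5 hr preincubation then 18 hr compound incubation at 37 C. IC50 obtained by Hill equation fitting.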

[3] = target: Peroxisome proliferator-activated receptor delta (Homo sapiens) (UniProt Q03181); experiment: as above
Method in brief: as §1

[4] = target: Peroxisome proliferator-activated receptor gamma (Homo sapiens) (UniProt P37231); experiment: qHTS assay for small molecule agonists of peroxisome proliferator-activated receptor gamma signaling (AID 588536; active means well fitted curve in the direction sought with a large enough effect in the signal ratio, with a control signal flat, not every such curve was filed as active; the % refers to the signal ratio)
Method in brief: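 HEK293 UAS-bla reporter line, 1% charcoal/dextran FBS; titration, 16 h, 37 C; CCF4 loading 2 h RT; fluorescence 460/530 nm. Normalized to rosiglitazone 2 uM = 100%, DMSO = 0%.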

[5] = target: Peroxisome proliferator-activated receptor gamma (Homo sapiens) (UniProt P37231); experiment: qHTS assay for small molecule antagonists of peroxisome proliferator-activated receptor gamma signaling (AID 588537; active means well fitted inhibition curve with a large enough effect in the signal ratio, with a control signal flat, not every such curve was filed as active; the % refers to the signal ratio;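 further: reporter cells co-stimulated with 50 nM rosiglitazone agonist during compound treatment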)
Method in brief: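 Inhibitors of agonist-stimulated UAS-bla reporter activity were sought in HEK293 cells; rosiglitazone (50 nM) defined full signal and DMSO baseline. Curves fitted to Hill model gave IC50 and efficacy.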

[6] = target: Vitamin D3 receptor (Homo sapiens) (UniProt P11473); experiment: qHTS assay for small molecule antagonists of vitamin D receptor signaling (AID 588541);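 further: receptor activated by calcitriol during compound treatment; series mostly up to about 77 µM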
Method in brief: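 Antagonist-mode beta-lactamase reporter assay: HEK293T VDR-UAS-bla cells were exposed to titrated compound alongside 1-alpha,25-dihydroxyvitamin D3 at 3 nM final for 16 h. Values were normalized to the 50 nM agonist control and DMSO basal, with IC50 and efficacy from Hill equation fits.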

[7] = target: Vitamin D3 receptor (Homo sapiens) (UniProt P11473); experiment: qHTS assay for small molecule agonists of vitamin D receptor signaling (AID 588543)
Method in brief: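 VDR-UAS-bla HEK293T cells, 2000/well, 2% charcoal-stripped FBS; compound titration 16 h at 37 C; CCF4 beta-lactamase ratio read. Normalized to 50 nM 1-alpha,25-dihydroxyvitamin D3 (100%) and DMSO; Hill fit gives EC50, efficacy.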

[8] = target: Bile acid receptor (Homo sapiens) (UniProt Q96RI1); experiment: qHTS assay for small molecule antagonists of farnesoid X receptor signaling (AID 588526)
Method in brief: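 Beta-lactamase reporter antagonist mode: HEK293T FXR-UAS-bla cells, titrated compound, CDCA stimulation, 16 h 37 C, CCF4 dye 2 h RT. Data normalized to CDCA 50 uM and DMSO; Hill-fit IC50.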

[9] = target: Glucocorticoid receptor (Homo sapiens) (UniProt P04150); experiment: qHTS assay for small molecule agonists of glucocorticoid receptor signaling (AID 588532; active means well fitted curve in the direction sought with a large enough effect in the signal ratio, with a control signal flat; the % refers to the signal ratio); conditions: HeLa MMTV-bla, beta-lactamase ratio, agonist, 18 h; stronger effect = higher value; percent of dexamethasone control, DMSO zero
Method in brief: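 Quantitative HTS using CellSensor MMTV-bla HeLa cells in charcoal/dextran-treated serum; compounds tested up to 92 uM. After 18 h at 37 C, CCF4 dye reported reporter induction.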

[10] = target: Glucocorticoid receptor (Homo sapiens) (UniProt P04150); experiment: qHTS assay for small molecule antagonists of glucocorticoid receptor signaling (AID 588533; active means well fitted inhibition curve with a large enough effect in the signal ratio, with a control signal flat, not every such curve was filed as active; the % refers to the signal ratio;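 further: cells stimulated with 2 nM dexamethasone as agonist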)
Method in brief: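 Antagonist-mode qHTS: compound titrations added to GRE-bla HeLa cells, then dexamethasone 2 nM final; 18 h, 37 C. CCF4 FRET fluorescence normalized to dexamethasone and DMSO; IC50 from Hill fit.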

Sequence of Androgen receptor (Homo sapiens) (P10275 whole entry, looked up): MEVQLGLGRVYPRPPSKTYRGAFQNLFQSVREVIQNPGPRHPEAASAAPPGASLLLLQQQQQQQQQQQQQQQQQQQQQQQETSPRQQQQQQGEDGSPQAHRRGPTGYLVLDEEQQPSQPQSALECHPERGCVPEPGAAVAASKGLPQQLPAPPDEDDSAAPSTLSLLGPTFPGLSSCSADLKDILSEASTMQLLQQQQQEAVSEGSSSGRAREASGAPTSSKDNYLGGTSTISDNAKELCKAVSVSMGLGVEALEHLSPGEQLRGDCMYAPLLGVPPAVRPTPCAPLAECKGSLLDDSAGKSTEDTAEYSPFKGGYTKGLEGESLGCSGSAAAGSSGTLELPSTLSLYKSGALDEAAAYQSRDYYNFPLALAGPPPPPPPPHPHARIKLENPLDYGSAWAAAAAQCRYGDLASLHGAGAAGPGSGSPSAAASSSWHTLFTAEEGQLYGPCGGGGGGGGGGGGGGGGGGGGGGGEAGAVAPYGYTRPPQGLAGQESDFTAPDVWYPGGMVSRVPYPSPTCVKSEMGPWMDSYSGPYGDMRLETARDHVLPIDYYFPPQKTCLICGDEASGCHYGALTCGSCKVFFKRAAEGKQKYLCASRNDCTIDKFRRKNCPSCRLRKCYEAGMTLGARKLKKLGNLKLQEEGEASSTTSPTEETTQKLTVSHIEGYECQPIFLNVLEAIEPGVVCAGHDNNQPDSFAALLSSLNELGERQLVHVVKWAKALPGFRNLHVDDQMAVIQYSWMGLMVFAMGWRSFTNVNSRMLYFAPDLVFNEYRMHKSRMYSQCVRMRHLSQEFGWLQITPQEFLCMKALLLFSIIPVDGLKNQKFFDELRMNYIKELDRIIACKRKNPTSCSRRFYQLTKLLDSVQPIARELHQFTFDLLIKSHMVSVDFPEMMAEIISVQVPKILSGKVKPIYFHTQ
Sequence of Bile acid receptor (Homo sapiens) (Q96RI1 whole entry, looked up): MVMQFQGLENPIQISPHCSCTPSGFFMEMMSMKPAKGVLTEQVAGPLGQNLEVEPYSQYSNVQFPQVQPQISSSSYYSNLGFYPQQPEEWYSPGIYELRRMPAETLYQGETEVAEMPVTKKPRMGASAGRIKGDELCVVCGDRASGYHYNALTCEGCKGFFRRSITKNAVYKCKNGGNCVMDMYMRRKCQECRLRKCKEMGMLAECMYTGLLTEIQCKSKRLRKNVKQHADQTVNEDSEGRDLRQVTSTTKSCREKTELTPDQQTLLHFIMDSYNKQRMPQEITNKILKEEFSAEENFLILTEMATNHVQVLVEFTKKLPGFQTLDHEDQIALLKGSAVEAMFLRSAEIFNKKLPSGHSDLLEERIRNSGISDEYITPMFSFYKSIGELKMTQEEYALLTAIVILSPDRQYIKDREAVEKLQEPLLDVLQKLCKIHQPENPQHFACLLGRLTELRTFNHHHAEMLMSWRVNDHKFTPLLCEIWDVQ
Sequence of Glucocorticoid receptor (Homo sapiens) (P04150 whole entry, looked up): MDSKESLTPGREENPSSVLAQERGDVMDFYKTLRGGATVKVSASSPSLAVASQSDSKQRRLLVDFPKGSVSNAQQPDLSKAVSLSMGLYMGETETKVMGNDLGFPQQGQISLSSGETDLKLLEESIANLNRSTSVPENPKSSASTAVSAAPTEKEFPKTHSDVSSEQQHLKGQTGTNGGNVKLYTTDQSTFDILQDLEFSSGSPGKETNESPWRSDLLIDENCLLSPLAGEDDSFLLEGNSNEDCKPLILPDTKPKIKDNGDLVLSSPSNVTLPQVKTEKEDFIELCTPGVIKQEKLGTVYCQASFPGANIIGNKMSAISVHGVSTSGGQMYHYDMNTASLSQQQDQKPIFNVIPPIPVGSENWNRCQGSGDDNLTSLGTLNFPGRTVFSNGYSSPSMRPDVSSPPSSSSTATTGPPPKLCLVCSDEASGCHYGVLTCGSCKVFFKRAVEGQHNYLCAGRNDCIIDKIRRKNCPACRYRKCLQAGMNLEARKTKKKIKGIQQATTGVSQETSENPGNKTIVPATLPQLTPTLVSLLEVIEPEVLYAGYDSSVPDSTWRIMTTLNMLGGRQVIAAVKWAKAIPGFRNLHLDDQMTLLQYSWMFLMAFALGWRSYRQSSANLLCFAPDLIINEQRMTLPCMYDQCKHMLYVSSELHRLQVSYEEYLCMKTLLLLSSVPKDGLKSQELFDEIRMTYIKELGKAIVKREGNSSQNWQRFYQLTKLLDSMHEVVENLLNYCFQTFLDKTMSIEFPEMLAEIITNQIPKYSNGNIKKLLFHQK
Sequence of Peroxisome proliferator-activated receptor gamma (Homo sapiens) (P37231 whole entry, looked up): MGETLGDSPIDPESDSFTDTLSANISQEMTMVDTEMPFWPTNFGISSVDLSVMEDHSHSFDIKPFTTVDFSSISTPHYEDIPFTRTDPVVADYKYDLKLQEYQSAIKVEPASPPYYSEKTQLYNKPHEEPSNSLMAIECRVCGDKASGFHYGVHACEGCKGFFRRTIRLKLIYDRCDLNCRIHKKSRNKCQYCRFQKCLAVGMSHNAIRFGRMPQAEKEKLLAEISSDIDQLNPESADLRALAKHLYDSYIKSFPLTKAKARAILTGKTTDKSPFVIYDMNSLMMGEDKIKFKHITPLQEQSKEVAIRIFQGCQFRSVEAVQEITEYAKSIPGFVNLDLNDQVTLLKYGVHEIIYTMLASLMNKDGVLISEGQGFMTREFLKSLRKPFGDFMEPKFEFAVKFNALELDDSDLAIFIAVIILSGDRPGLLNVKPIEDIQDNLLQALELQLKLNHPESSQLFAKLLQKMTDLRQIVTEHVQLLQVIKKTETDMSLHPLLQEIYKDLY
Sequence of Peroxisome proliferator-activated receptor delta (Homo sapiens) (Q03181 whole entry, looked up): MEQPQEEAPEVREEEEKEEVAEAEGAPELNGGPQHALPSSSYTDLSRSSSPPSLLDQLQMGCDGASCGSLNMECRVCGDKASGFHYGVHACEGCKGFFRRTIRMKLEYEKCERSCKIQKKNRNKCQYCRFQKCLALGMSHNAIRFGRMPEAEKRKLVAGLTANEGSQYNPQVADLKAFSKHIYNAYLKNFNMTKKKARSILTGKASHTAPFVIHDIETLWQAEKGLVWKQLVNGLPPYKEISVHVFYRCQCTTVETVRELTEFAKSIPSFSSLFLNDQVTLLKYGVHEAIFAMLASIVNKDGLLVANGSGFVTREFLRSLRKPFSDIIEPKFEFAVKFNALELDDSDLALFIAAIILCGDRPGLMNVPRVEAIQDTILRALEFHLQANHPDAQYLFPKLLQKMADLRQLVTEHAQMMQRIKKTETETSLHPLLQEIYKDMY
Sequence of Vitamin D3 receptor (Homo sapiens) (P11473 whole entry, looked up): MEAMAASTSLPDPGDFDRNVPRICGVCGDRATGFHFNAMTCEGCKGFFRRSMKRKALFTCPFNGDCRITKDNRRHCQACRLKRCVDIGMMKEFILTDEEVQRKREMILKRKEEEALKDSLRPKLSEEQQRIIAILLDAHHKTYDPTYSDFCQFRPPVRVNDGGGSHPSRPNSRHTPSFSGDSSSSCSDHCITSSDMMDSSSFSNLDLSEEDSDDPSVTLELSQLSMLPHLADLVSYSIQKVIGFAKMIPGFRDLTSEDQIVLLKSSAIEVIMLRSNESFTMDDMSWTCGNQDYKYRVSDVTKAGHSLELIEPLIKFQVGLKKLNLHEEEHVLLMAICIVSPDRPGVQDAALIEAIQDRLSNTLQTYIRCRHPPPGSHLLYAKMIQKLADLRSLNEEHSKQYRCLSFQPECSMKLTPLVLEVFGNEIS

Compound | outcome [1] | max response [2] | Potency [3] | outcome [4] | outcome [5] | outcome [6] | outcome [7] | outcome [8] | activation [9] | outcome [10]
O=Cc1ccc(Cl)cc1 | inactive | 7.54% | inactive | inactive | inactive | inactive | inactive |  |  | 
Cc1ccc(C)cc1 | inactive | -6.55% |  |  |  | inactive | inactive | inactive | -0.888% (inactive) | inactive
O=C(O)CCSSCCC(=O)O | inactive | 29.9% | inactive | inactive |  | inactive | inactive | inactive | -5.98% (inactive) | inactive
Nc1ccc(Cl)cc1[N+](=O)[O-] | inactive | 66.3% |  | inactive | inactive | inactive | inactive |  | -4.92% (inactive) | inactive
CCc1ccccc1O |  | -32.1% | inactive | inactive | inactive | inactive | inactive | inactive | 4.35% (inactive) | inactive
O=C1CCCCC1 | inactive | 1.87% | inactive | inactive | inactive | inactive | inactive |  | -2.34% (inactive) | 
Cc1ccc2cccnc2c1 | inactive |  |  |  |  |  | inactive | inactive | -3.65% (inactive) | inactive
ClCCl | inactive | 23.4% | inactive | inactive |  | inactive | inactive |  | -3.26% (inactive) | 
Nc1cccc2c(=O)[nH][nH]c(=O)c12 |  | -7.57% |  | inactive | inactive |  |  | inactive | 0.411% (inactive) | inactive
N#CC1(O)CCCCC1 |  | 12% |  | inactive |  | inactive | inactive | inactive | 0.0169% (inactive) | inactive
CC(N)CN (stereo unspecified) |  | 4.9% | inactive | inactive |  | inactive | inactive | inactive | -2.03% (inactive) | inactive
Cc1c(C(=O)O)cccc1[N+](=O)[O-] |  | -26.4% | inactive | inactive | inactive | inactive | inactive | inactive | -3.11% (inactive) | inactive
O=C(Cl)c1cccc([N+](=O)[O-])c1 |  | 33.5% |  | inactive |  | inactive | inactive | inactive | 3.39% (inactive) | inactive
COC(=O)CCCC(=O)OC |  | 14.2% | inactive |  |  | inactive | inactive | inactive | -5.32% (inactive) | inactive
CCCCCCCCCCCCOCC1CO1 (stereo unspecified) |  | 36.4% | inactive | inactive |  |  | inactive | inactive | 7.49% (inactive) | inactive
C=CC(=O)OCCCC |  | -13.6% | inactive |  |  | inactive | inactive | inactive | 6.23% (inactive) | inactive
NC(=S)NNC(N)=S |  | -7.61% and 32% | inactive |  | inactive |  |  | inactive | -4.1% (inactive) and -4.08% (inactive) | inactive
Nc1cc(Cl)c(N)c(Cl)c1 |  | 7.4% | inactive | inactive | inactive | inactive | inactive | inactive | 0.447% (inactive) | inactive
CC(=O)OC(C)C |  | -28.9% | inactive | inactive |  | inactive | inactive | inactive | 0.131% (inactive) | inactive
CC(=O)c1cccc([N+](=O)[O-])c1 |  | 13.5% | inactive | inactive |  | inactive | inactive | inactive | 1.38% (inactive) | inactive
Cc1ccc2oc(=O)ccc2c1 |  | 1.44% and 30.5% |  | inactive | inactive | inactive | inactive | inactive | -1.61% (inactive) | inactive
CCCCC(CC)COC(=O)CCCCC(=O)OCC(CC)CCCC (stereo unspecified) |  | -4.31% and 35.2% | inactive | inactive |  | inactive | inactive | inactive | 0.342% (inactive) and 3.17% (inactive) | inactive
CCC(C)=O |  | -36.3% | inactive | inactive |  | inactive | inactive | inactive | -3.19% (inactive) | inactive
CCCCCCC(=O)O |  | -11.6% | inactive |  |  | inactive | inactive | inactive | 2.07% (inactive) | inactive
Cc1cc(C)cc([N+](=O)[O-])c1 |  | -43.4% | inactive | inactive |  | inactive | inactive | inactive | -8.13% (inactive) | inactive
CN(C)CCCNCCCN |  | -8.47% | inactive |  | inactive | inactive | inactive | inactive | -1.86% (inactive) | inactive
O=[N+]([O-])c1ccc(NCCO)c(OCCO)c1 |  | 15.8% | inactive | inactive |  | inactive | inactive | inactive | 5.48% (inactive) | inactive
c1ccc(Oc2ccccc2)cc1 |  | -19.2% and -5.05% | inactive |  |  | inactive | inactive | inactive | 2.66% (inactive) and -3.4% (inactive) | inactive
